Test [1] can be described thus: optical density shifts of acrAB sulA E. coli – strain DRC41, OD650, 48 h, E. coli filamentation inducer project, primary screen (AID 1152).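 Note: E. coli MC1000 strain DRC41 lacking acrAB efflux pump and sulA.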 To be noted: higher = more signal, called active from +8 up or from −8 down.
The nature of test [2]: probe aLefty1 binding on compound microarray – biochemical, small-molecule microarray, 635/667 nm fluorescence, primary screen (AID 1153).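 Note: score merges spot fluorescence with signal-to-noise ratio from the scanned slide images.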 To be noted: higher = more signal.
A short description of test [3]: plasmodial surface anion channel blockers, osmotic lysis – cell-based, P. falciparum Indochina, OD700, 1 h, primary screen (AID 1154). To be noted: P. falciparum Indochina infected RBC osmotic lysis, higher = more signal, called active from +8 up or from −8 down.
Test [4] in a line: plasmodial surface anion channel blockers, osmotic lysis – cell-based, P. falciparum Indochina, OD700, 2 h, primary screen (AID 1155).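 Note: lysis reports solute entry through the parasite surface anion channel PSAC.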 To be noted: P. falciparum Indochina infected erythrocytes, higher = more signal, called active from +8 up or from −8 down.
Test [5] is described as follows: changes in parasitized red cell lysis, either direction – P. falciparum Indochina, OD700, 3 h, PSAC antagonist project, primary screen (AID 1156). To be noted: P. falciparum-infected erythrocytes, osmotic lysis, higher = more signal, called active from +8 up or from −8 down.
Test [6] can be described thus: plasmodial surface anion channel blockers, osmotic lysis – cell-based, P. falciparum Indochina, OD700, 18 h, primary screen (AID 1157). To be noted: P. falciparum Indochina infected erythrocytes, osmotic lysis OD700, 18 h; higher = more signal, called active from +8 up or from −8 down.
Test [7] can be described thus: S6 kinase pathway phospho-S6 level changes – cell-based, A549, cytoblot, luminescence, serum-stimulated, primary screen (AID 1158).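 Note: serum-stimulated A549 lung adenocarcinoma cells; signal is phosphorylated S6 detected by cytoblot immunostaining with HRP secondary.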 To be noted: 5 h, higher = more signal.
In test [8] the target is NADPH oxidase 2 (Homo sapiens) (UniProt P04839). In words: compounds shifting NOX2 Amplex Red fluorescence – cell-based, HEK293-NOX2, PMA-stimulated, NOX inhibitor project, primary screen (AID 1159). Note: test concentration not given here. To be noted: 45 min, higher = more signal, called active from +8 up or from −8 down.
NADPH oxidase 2 (Homo sapiens), sequence (P04839 whole entry, looked up): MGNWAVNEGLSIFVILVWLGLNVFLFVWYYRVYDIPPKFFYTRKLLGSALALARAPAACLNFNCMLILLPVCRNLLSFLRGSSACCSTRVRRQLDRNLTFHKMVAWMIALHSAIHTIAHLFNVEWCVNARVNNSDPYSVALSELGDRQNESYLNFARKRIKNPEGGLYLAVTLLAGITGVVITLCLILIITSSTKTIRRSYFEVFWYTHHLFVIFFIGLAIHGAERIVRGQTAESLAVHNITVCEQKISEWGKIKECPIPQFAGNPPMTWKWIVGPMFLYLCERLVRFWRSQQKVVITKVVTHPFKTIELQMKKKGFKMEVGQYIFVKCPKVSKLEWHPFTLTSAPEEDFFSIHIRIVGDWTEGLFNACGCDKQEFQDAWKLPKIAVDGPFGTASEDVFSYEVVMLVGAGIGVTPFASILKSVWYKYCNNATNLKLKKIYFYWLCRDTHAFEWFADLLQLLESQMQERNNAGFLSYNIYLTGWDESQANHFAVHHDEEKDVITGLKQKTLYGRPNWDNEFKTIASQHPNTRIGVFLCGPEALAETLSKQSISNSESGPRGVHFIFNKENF
The target of test [9] is NADPH oxidase 4 (Homo sapiens) (UniProt Q9NPH5). As to the kind of experiment: compounds shifting NOX4 Amplex Red fluorescence – cell-based, HEK293-NOX4, tetracycline-induced, NOX inhibitor project, primary screen (AID 1160). To be noted: HEK293-NOX4, Amplex Red H2O2 fluorescence, 45 min; higher = more signal, called active from +8 up or from −8 down.
NADPH oxidase 4 (Homo sapiens), sequence (Q9NPH5 whole entry, looked up): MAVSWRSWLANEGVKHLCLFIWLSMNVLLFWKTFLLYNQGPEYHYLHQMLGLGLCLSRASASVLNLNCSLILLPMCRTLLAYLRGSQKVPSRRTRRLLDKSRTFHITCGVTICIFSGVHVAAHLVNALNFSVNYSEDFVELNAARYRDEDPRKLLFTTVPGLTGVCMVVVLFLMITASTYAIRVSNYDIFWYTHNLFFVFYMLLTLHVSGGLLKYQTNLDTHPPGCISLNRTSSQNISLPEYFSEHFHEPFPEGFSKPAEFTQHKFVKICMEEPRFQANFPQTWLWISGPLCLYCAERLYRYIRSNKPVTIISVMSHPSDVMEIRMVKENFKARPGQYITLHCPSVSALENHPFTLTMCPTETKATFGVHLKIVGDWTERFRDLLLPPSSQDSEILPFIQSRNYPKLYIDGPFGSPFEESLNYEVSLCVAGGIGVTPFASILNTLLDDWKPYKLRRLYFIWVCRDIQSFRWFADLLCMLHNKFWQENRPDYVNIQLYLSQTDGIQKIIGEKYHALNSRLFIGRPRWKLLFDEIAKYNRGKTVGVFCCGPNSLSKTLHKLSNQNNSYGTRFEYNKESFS
Test [10] deals with NADPH oxidase 5 (Homo sapiens) (UniProt Q96PH1). In words: compounds shifting NOX5 Amplex Red fluorescence – cell-based, HEK293-NOX5, NOX inhibitor project, primary screen (AID 1161). To be noted: HEK293-NOX5, ionomycin, 45 min, higher = more signal.
NADPH oxidase 5 (Homo sapiens), sequence (Q96PH1 whole entry, looked up): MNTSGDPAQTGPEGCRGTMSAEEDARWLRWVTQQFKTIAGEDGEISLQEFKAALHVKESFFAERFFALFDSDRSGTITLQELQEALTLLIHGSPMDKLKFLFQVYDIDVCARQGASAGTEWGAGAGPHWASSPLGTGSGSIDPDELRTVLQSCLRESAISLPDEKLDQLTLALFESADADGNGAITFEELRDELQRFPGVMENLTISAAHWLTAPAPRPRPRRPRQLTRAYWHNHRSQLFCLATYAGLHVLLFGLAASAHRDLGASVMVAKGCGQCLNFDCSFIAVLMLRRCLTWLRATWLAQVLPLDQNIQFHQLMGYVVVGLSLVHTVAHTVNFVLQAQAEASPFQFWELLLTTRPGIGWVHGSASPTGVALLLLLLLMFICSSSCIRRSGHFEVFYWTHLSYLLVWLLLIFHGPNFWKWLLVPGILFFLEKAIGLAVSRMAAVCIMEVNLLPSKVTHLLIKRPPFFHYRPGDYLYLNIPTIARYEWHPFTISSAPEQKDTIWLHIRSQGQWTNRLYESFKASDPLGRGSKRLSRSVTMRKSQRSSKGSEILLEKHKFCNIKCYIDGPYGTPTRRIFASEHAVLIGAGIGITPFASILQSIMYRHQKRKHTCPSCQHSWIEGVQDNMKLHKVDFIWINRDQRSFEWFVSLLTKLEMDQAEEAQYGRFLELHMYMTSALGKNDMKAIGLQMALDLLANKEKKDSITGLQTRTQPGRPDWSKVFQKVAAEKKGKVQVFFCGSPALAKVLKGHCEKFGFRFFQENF
Test [11] can be described thus: compound effects on lung adenocarcinoma cell viability – A549, calcein-AM fluorescence, 48 h, basal, profiling panel (AID 1162). Note: test concentration not given here. To be noted: higher = more signal.
Test [12] is described as follows: compound effects on differentiated 3T3-L1 adipocyte viability – cell-based, 3T3-L1 adipocytes, calcein-AM fluorescence, 48 h, basal, profiling panel (AID 1163). Note: test concentration not given here. To be noted: 3T3-L1 adipocytes viability, higher = more signal.
Test [13] in a line: compound effects on hepatocellular carcinoma cell viability – HepG2, calcein-AM fluorescence, 48 h, basal, profiling panel (AID 1164). Note: test concentration not given here. To be noted: higher = more signal.
Test [14] can be described thus: compound effects on multiple myeloma cell viability – MM1S, calcein-AM fluorescence, 48 h, basal, profiling panel (AID 1165).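 Note: viability of MM1S multiple myeloma cells under basal unstimulated conditions; test concentration not given here.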 To be noted: higher = more signal.
A short description of test [15]: calcein-AM signal in unstimulated myeloma cells – cell-based, calcein-AM fluorescence, 48 h, PK04 Diversity Set, profiling panel (AID 1166).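 Note: cells grown under basal conditions without added stimulus; test concentration not given here.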 To be noted: RPMI8226 myeloma viability, higher = more signal.
Test [16] in a line: JC-1 mitochondrial signal, unstimulated HepG2 cells – cell-based, JC-1 fluorescence, 24 h, 100 nL compound, profiling panel (AID 1167). Note: test concentration not given here. To be noted: HepG2 mitochondrial potential, higher = more signal.
Test [17] can be described thus: JC-1 mitochondrial signal, unstimulated adipocytes – cell-based, JC-1 fluorescence, 3T3-L1 adipocytes, 24 h, 100 nL compound, profiling panel (AID 1168). Note: test concentration not given here. To be noted: JC-1 mitochondrial fluorescence, higher = more signal, called active from +8 up or from −8 down.
Test [18] is described as follows: JC-1 mitochondrial signal, unstimulated myeloma cells – cell-based, JC-1 fluorescence, RPMI8226, 24 h, 100 nL compound, profiling panel (AID 1169). Note: test concentration not given here. To be noted: JC-1 mitochondrial potential fluorescence, higher = more signal.
The nature of test [19]: JC-1 mitochondrial signal, unstimulated MM1S myeloma – cell-based, JC-1 fluorescence, 24 h, 100 nL compound, profiling panel (AID 1170). Note: test concentration not given here. To be noted: MM1S mitochondrial potential, higher = more signal.
Test [20] in a line: resazurin metabolic signal in A549 cells – cell-based, resazurin fluorescence, 24 h, PK04 Diversity Set, profiling panel (AID 1171). Note: test concentration not given here. To be noted: A549 viability, higher = more signal, called active from +8 up or from −8 down. A general note: Resazurin is reduced to fluorescent resorufin, in cell work by metabolically active cells.

Calls of active or inactive are those of the source.

With `C=CCC(OC(C)=O)[C@@H]1[C@@H](N(Cc2ccc(-c3cccc(C(F)(F)F)c3)o2)C(=O)c2ccc(C)cc2)c2cc(OCCCO)ccc2N1C(=O)Cc1ccc(OC)cc1` (stereo not given in full), the z-score in test [1] is 2.06 (inactive); in test [3] it was 2.58 (inactive); in test [4], 0.0001 (inactive); in test [5], 0.636 (inactive); in test [6], 0.432 (inactive); in test [7] it was 0.194. Moreover, the z-score is -1.44 (inactive) in test [8]; 0.641 (inactive) in test [9]; 0.233 in test [10]; 1.22 in [11]; 0.608 in [12]; 2.12 in test [13]. In addition, the z-score in test [14] is -0.155; in test [15], 0.002; in [16] it was 3.98; in [17], 0.557 (inactive); in [18] it was -0.245; in test [19], -0.83. For the same molecule, the z-score in test [20] was 1.25 (inactive). The composite z-score in test [2] came to 0.0934.
As to `C=CCNC(=O)[C@H]1[C@@H]2C(=O)O[C@@H](c3ccccc3)[C@@H](c3ccccc3)N2[C@@H](c2ccc(OCCO)cc2)[C@]12C(=O)Nc1ccc(C#CCNC(N)=O)cc12`, the z-score in [1] was -0.0661 (inactive); in test [3], 2.59 (inactive); in test [4], 1.36 (inactive); in test [5], 1.42 (inactive); in test [6], 0.563 (inactive); in test [7], 0.326. Moreover, the z-score was 1.91 (inactive) in test [8]; 0.286 (inactive) in [9]; -0.621 in test [10]; 0.292 in test [11]; 1.63 in [12]; -0.529 in test [13]. Further, the z-score was -1.41 in test [14]; -0.062 in test [15]; -1.11 in test [16]; -0.657 (inactive) in [17]; -0.0816 in test [18]; 0.938 in test [19]. For the same molecule, the z-score in test [20] was -0.805 (inactive). In test [2], this molecule yielded a composite z-score of 0.0809.
As for `COc1cc2c(cc1O)C(c1ccc(CN3CCCC3)cc1)N(C)CC2` (stereo not given), the z-score is 0.309 (inactive) in test [1]; 0.0334 (inactive) in test [3]; -0.0719 (inactive) in [4]; 0.247 (inactive) in [5]; 0.0339 (inactive) in test [6]; -0.364 in test [7]. Also, the z-score in test [8] was -1.63 (inactive); in test [9] it was -1.46 (inactive); in test [10], -1.22; in [11], 0.105; in test [12], -0.582; in test [13], 0.339. Besides, the z-score was 0.752 in [14]; 0.0578 in [15]; 0.224 in test [16]; 0.585 (inactive) in [17]; 0.224 in test [18]; -0.699 in test [19]. Further, the z-score in test [20] was -1.18 (inactive). In addition, in [2], the composite z-score is -0.446.
On to `COCCOC(=O)N1C(=O)[C@@]2(c3cc(C#CC4=CCCCC4)ccc31)[C@H](C(=O)N1CCCCCCC1)[C@H]1C(=O)O[C@H](c3ccccc3)[C@H](c3ccccc3)N1[C@@H]2c1ccc(OCCO)cc1`, for which the z-score was -1.1 (inactive) in test [1]; 4.58 (inactive) in [3]; 1.19 (inactive) in test [4]; -0.26 (inactive) in test [5]; 0.481 (inactive) in test [6]; 0.118 in test [7]. Further, the z-score is 0.983 (inactive) in test [8]; 0.567 (inactive) in test [9]; -0.934 in test [10]; 0.382 in test [11]; 1.74 in test [12]; -0.214 in test [13]. Further, the z-score was -0.774 in test [14]; -0.779 in test [15]; 0.225 in test [16]; -3.07 (inactive) in [17]; -0.674 in [18]; -1.14 in test [19]. The z-score in [20] is -0.223 (inactive). The molecule further gave a composite z-score in test [2] of 1.88.
As for `COCCCNC(=O)[C@@]1(c2ccc([N+](=O)[O-])cc2)CC(=O)N(C(C)C)[C@@H]1c1ccc(CO)cc1`, the z-score is 0.569 (inactive) in [1]; 0.481 (inactive) in test [3]; -0.135 (inactive) in test [4]; -0.288 (inactive) in test [5]; -0.0629 (inactive) in test [6]; 0.361 in test [7]. The z-score in test [8] was -0.635 (inactive); in test [9] it was 0.726 (inactive); in test [10], -0.0684; in test [11], 1.12; in test [12] it was 1.22; in [13], 0.603. Moreover, the z-score in [14] is 0.105; in test [15], 0.243; in [16], -0.0251; in test [17] it was -0.612 (inactive); in test [18], -0.795; in [19] it was -1.28. The z-score in [20] is 0.985 (inactive). The molecule further yielded a composite z-score in [2] of 0.125.

Source of the values: PubChem BioAssay.
